Bioassay records: PubChem, National Center for Advancing Translational Sciences (NCATS)
This is one part of a sample in which hits are shown more often than they occur.
Pf Dd2 growth – inhibitors of Plasmodium falciparum Dd2 growth; P. falciparum Dd2 growth, SYBR Green, 72 h; Potency, µM (highest dose often 28.9 µM), hits mostly inhibitors; 120,000 compounds, 4.3% hits; AID 1347417; active = well fitted inhibition curve with a large enough effect; also: nearly all actives have a fitted effect of over 65% in size
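Readout: SYBR Green fluorescence, 485 nm excitation, 535 nm emission, after ~16 h lysis at 37C. Before that, Dd2-infected red cells (2.5% hematocrit) grew 72 h with compound, 29 uM top final concentration.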
Hits are given with their value; 0 = inactive; [ ] = remark or other dose.

SMILES	Pf Dd2 growth
Cc1ccsc1C(=O)N1CCC(n2cc(-c3nc(-c4ccccc4)no3)nn2)C1 (stereo not drawn)	0
Cc1ccccc1-c1nccc2c(=O)cc(C3=CCOCC3)oc12	10µM
Cc1ccc(-c2nnn3c2nc(N2CCC(C)CC2)c2ccccc23)cc1	0
COCCOC1CCN(C(=O)COc2ccccc2)CC1	0
COc1ccc(-c2csc3ncnc(Nc4cc(OC)cc(OC)c4)c23)cc1	0
COCCOC1CCN(C(=O)c2cccc(OC)c2)CC1	0
O=C(NCc1ccncc1)C1CN(Cc2cccs2)CC12CCOCC2 (stereo not drawn)	0
CCc1ccc(CNC(=O)CN2C(=O)NC3(CCOCC3)C2=O)cc1	0
O=C(CC[C@H]1NC(=O)c2ccccc2NC1=O)NC1CCN(Cc2ccc(F)cc2)CC1	0
COc1ccc(Nc2c3c(nc4nncn24)CCC3)cc1OC	0
O=C(c1ccc(C(F)(F)F)cc1)N1CCC2(CC1)COc1ccccc1CN2	0
CC(C)c1csc(CN2CC[C@@H](c3ccc4c(c3)OCO4)[C@H](O)C2)n1	0
Cc1cn2nc(C(=O)NCc3ccc(F)cc3F)cc2c(=O)[nH]1	3.2µM
COc1cc(OC)c(NC(=O)c2ccc3c(Cl)c4c(nc3c2)CCCC4)cc1Cl	0
O=C(NCc1ccccn1)c1ccc(CN2C(=O)NC3(CCS(=O)(=O)CC3)C2=O)cc1	0
CCOC(=O)C1CCCN(C(=O)c2cc3c(=O)[nH]c4ccc(C)cc4c3s2)C1 (stereo not drawn)	0
COC1C(=O)N(C2CCN(C(=O)Cc3cccc(F)c3)CC2)C12CCOCC2 (stereo not drawn)	0
CCCN1CC2(CCN(Cc3nc(CCOC)no3)CC2)CC1C(=O)O (stereo not drawn)	0
CCc1nc2c(c(-c3ccc(Cl)cc3)n1)CCN(C(=O)c1ccccc1OC)CC2	0
COc1cc(C(=O)N2CCCN(c3cc(-c4ccc(C)c(C)c4)[nH]n3)CC2)cc(OC)c1OC	0
CCOC(=O)c1nc(Nc2ccccc2C)c2ccccc2n1	0
COc1cccc(CN2CCCCCCNC(=O)CC2c2ccccc2)c1OC (stereo not drawn)	7.9µM
COc1ccc(-n2nc(C(=O)N(C)c3cccc(C(F)(F)F)c3)c3c4ccccc4n(C)c3c2=O)cc1	0
COc1ccc(C(=O)NC2CCN(c3cc(-c4ccc(F)cc4)[nH]n3)CC2)c(C)c1	0
CC1(CCCCN2CCOCC2)COc2ccc(C(=O)NCc3cccc(F)c3)cc2N1 (stereo not drawn)	0
SMILES	Pf Dd2 growth
Cc1cc(OCCN2CCOCC2)c(C)c2c1CC[C@@H]([C@H](C)C(=O)NCc1cccnc1)C2	0
CCOc1ccccc1NC(=O)C1=C(C)Nc2ncnn2C1c1cccs1 (stereo not drawn)	0
CC1CCN(S(=O)(=O)c2ccc3nc(N4CCN(c5ccc(F)cc5)CC4)ccc3c2)CC1	0
CCOC(=O)c1cccc(Nc2cc(-c3ccccc3)ncn2)c1	0
CC(C)NC(=O)c1ccc(Cn2c(SCc3ccc(F)cc3)nc3cccnc32)cc1	0
COc1ccc(CNC(=O)c2c(Nc3ccc(OC)cc3OC)sc(C(=O)c3ccc(Cl)cc3)c2N)cc1	0
COc1ccc(C(=O)NC[C@@H]2C=C(C)[C@H](CC(=O)O)C[C@H]2C(C)C)cc1	0
Cn1c(Cn2cccn2)nnc1C1CC(NC(=O)c2sccc2N)C1 (stereo not drawn)	0
COc1ccc(-c2nc(-c3ccccc3)nc3c2CN(C(=O)Cc2ccccn2)CC3)cc1	5.62µM
CCOc1ccc(C(=O)NCCn2cc(SCC(=O)Nc3ccccc3)c3ccccc32)cc1	4.5µM
CC(C)CNc1ccc2c(n1)C(C)(C(=O)Nc1ccn(C)n1)CN(Cc1ccccc1)C2 (stereo not drawn)	0
O=C(Cn1cc(SCc2ccccc2Cl)c2ccccc21)N1CCCCCC1	0
COc1cccc(C(=O)NC2CCN(c3cc(C(F)(F)F)nc(C)n3)CC2)c1OC	11µM
Cc1cccc(C(=O)Nc2cccc(-c3ccc(N4CCN(C)CC4)nn3)c2)c1	13µM
O=C(COc1ccccc1)NC1CCCc2c1[nH]c1ccccc21 (stereo not drawn)	0
COCCN1CC2(CCCN(C(=O)c3cc(-c4ccsc4)n[nH]3)C2)CCC1=O (stereo not drawn)	0
CCn1c(C)cc(C(=O)N2CC[C@H](N3CCN(C)CC3)[C@H](CCCO)C2)c1C	0
COc1cccc(Nc2cc3c(cn2)NCCN(Cc2ccccc2)C3)c1	0
COc1cc(C2CC(=O)N(Cc3cccc(F)c3)c3ccccc3S2)cc(OC)c1OC (stereo not drawn)	4.47µM
COCCN1C(=O)c2ccccc2C(C(=O)Nc2ccc(OC)c(Cl)c2)C12CCCC2 (stereo not drawn)	0
CSc1cccc(NC(=O)Nc2ccc(-c3nnc4n3CCCC4)cc2)c1	0
COCCOC1CCOC2(CCN(C(=O)c3n[nH]c4ccccc34)CC2)C1 (stereo not drawn)	0
O=C(NCCc1noc(-c2ccccc2)n1)c1ccoc1	0
C[S+](=O)([O-])N1Cc2ccccc2CC2(CCCN2Cc2ccncc2)C1 (stereo not drawn)	0
COc1ccc(CN2C(=O)COC[C@@H]2[C@H](O)c2ccc(NC(=O)Cc3ccccc3)cc2)cc1	0
SMILES	Pf Dd2 growth
CCOc1ccc(C2c3[nH]c4ccccc4c3CCN2C(=O)Cc2cccc(OCC)c2OCC)cc1 (stereo not drawn)	11.2µM
COCCN1CCC(N2CCN(S(=O)(=O)c3ccc(C)c(F)c3)CC2)C1=O (stereo not drawn)	0
CCOCCCNC(=O)c1noc(-c2ccc[nH]c2=O)n1	0
O=C(c1ccc(Cl)nc1)N1CCCC(c2nn(-c3ccc(Cl)cc3)c(=O)[nH]2)C1 (stereo not drawn)	0
CN1C(=O)C(CC(=O)NC2CC2)=C2CCCCC21 (stereo not drawn)	0
O=C(c1cccs1)N1CCCC1c1nc(C2CCOCC2)no1 (stereo not drawn)	0
Cc1nc(NCCn2nc(-c3ccccc3)ccc2=O)cc(C2CC(O)C2)n1 (stereo not drawn)	0
Cc1ccc(C)c(S(=O)(=O)c2nnn3c2nc(N2CCN(C)CC2)c2sccc23)c1	8.91µM
Cc1cc(CN2CCC([C@@H]3CNC[C@H]3CO)CC2)n(C)n1	0
CC1=C[C@@H](CN2CCN(CCO)CC2)[C@H](C(C)C)C[C@H]1Cc1nnc(-c2ccc([N+](=O)[O-])cc2)o1	2.5µM
Cc1cccc(NC(=O)c2c(NC(=O)C(F)(F)F)sc3c2CCCCC3)c1	4.47µM
O=C([C@@H]1C[C@H](Oc2cccnc2)CN1C(=O)Nc1ccccc1F)N1CCOCC1	0
O=C(C[C@H]1NC(=O)c2ccccc2NC1=O)Nc1nnc(C2CC2)s1	0
COc1ccccc1CC(=O)N1CCCN(c2cc(-c3ccccc3)[nH]n2)CC1	0
Cc1noc(-c2cccs2)c1C(=O)NC(C)c1ccccc1 (stereo not drawn)	0
COc1ccc(C(=O)N2CCC(c3nn(Cc4ccccc4)c(=O)[nH]3)CC2)cc1	0
